# Hits are enriched below; roughly 19% of the tested compounds scored in any of these assays.
# VP16 counter = counter-screen for ROR gamma inhibitors: Gal4-VP16 reporter; Drosophila S2 Gal4-VP16 UAS-luciferase, luminescence, 20 h; Potency, µM (doses to about 53.6 µM), for the others: at the highest dose activity, negative = inhibition, actives largely listed as inhibitors; hit rate 3.5% among 310,000; AID 2546;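 also: Gal4-VP16 expression switched on by copper sulfate through the metallothionein promoter; nearly all actives have a fitted effect of over 50% in size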
# TDP1 inh = inhibitors of human tyrosyl-DNA phosphodiesterase TDP1. Q9NUW8. recombinant TDP1, AlphaScreen DNA substrate cleavage. Potency, µM (top dose mostly 130 µM), for the others: at the top dose activity change, negative = inhibition, usual class: inhibitors. hit rate 0.28% among 350,000; also: nearly all actives have a fitted effect of over 40% in size
# Target sequence (Q9NUW8 whole entry, looked up): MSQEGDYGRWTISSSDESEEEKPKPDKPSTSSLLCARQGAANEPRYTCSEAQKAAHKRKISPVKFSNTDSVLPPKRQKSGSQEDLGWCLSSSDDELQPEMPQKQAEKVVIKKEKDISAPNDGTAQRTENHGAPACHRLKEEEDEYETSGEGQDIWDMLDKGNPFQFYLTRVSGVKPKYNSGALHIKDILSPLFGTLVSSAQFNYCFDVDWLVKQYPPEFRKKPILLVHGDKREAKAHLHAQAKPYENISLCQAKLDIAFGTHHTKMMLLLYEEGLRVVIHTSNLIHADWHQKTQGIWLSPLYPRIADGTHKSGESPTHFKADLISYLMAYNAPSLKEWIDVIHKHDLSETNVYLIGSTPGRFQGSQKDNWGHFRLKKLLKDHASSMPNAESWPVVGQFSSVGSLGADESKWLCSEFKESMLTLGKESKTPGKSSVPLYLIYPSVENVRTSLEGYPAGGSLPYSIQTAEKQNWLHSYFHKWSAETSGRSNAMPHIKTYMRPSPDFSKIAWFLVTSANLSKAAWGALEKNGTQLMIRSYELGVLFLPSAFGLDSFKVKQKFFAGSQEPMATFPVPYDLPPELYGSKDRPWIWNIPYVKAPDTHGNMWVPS
#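 Recombinant human Tdp1 (E. coli-expressed, 1 nM final) preincubated with compounds 15 min at room temperature, then 5'-biotin/3'-phosphotyrosine-FITC DNA substrate (15 nM final) added for 5 min. AlphaScreen beads (10 ug/ml final) added 10 min; cleavage lowers signal.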
# RORgamma inh = ROR gamma (mouse) transcription inhibition. P51450. Potency, µM (series often up to 53.6 µM), for inactives: top-dose activity change, negative = inhibition, hits mostly inhibitors. AID 2551. Drosophila S2 Gal4-RORgamma UAS-luciferase reporter, 20 h. hit rate 5.4% among 310,000; also: nearly all actives have a fitted effect of over 60% in size
#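 ROR gamma transcriptional activity was tracked as Gal4-UAS luciferase output in stably transfected Drosophila Schneider cells, with compound added 1 hr before 700 uM copper sulfate induction and a 20 hr ambient-temperature incubation.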
# DT40 TDP1 no CPT = qHTS for Inhibitors of human tyrosyl-DNA phosphodiesterase 1 (TDP1): qHTS in cells in absence of CPT | DT40 Tdp1-/- hTDP1 cells, no CPT, ATP luminescence, 48 h | Potency, µM (series often up to 46.2 µM), without a hit: top-dose activity change, negative = growth inhibition, most hits filed as inhibitors | hit rate 15% among 420,000; also: nearly all actives have a fitted effect of over 55% in size
#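 No-CPT arm: Tdp1-/-;hTDP1 DT40 cells (400/well) plus compounds, incubated ≥48 hr at 37 °C. Readout CellTiter-Glo luminescence.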
# DT40 TDP1 CPT = growth inhibition of DT40 Tdp1-/-;hTDP1 cells with camptothecin (screen for TDP1 inhibitors); chicken DT40 Tdp1-/-;hTDP1 cells + 20 nM CPT, ATP luminescence, 48 h; Potency, µM (titrated, usually from 46.2 µM), inactives show at the highest dose activity change, negative = growth inhibition, actives largely listed as inhibitors; hit rate 12% among 420,000; also: nearly all actives have a fitted effect of over 55% in size
#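 Chicken DT40 Tdp1-/- cells stably complemented with human TDP1 were seeded at 400 cells/well in medium containing 20 nM camptothecin, exposed to pin-transferred compounds, and grown at 37 °C for at least 48 hr. Viability was read as ATP luminescence.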
# * marks the source's active call; other numbers are inactive results; ? = inconclusive; . = no result shown; [ ] = remark or other dose. Calls follow the shape of the dose curve; as a rule, active = well fitted curve in the direction sought with a large enough effect; inconclusive = small, poorly fitted or top-dose-only effect, or another doubt; inactive = no such curve, though single readings can be large; an effect the other way counts as inactive or inconclusive. % is scaled to controls: 0 for no effect and ±100 for the full control effect; potency is read from the fitted curve at half-maximal effect.
SMILES,VP16 counter,TDP1 inh,RORgamma inh,DT40 TDP1 no CPT,DT40 TDP1 CPT
COc1ccc(-c2cc(CNc3nc(NCc4ccccc4OC)nc4ccsc34)on2)cc1,.,.,.,26µM*,16µM*
Cc1cc(NC(=O)c2ccccc2Cl)n(C(C)(C)C)n1,-2%,6%,1%,6%,-8%
CCOC(=O)C1=C(COC(=O)COc2ccc(C(C)=O)cc2)NC(=O)NC1C (centres undefined),.,.,.,-22%,-17%
Cc1ccc(S(=O)(=O)Nc2cc3c(cc2N2CCOCC2)n(C)c(=O)n3C)c(C)c1,.,-2%,.,?,?
CCOc1ccc(NC(=O)c2sc3nc(C)nc(N4CCOCC4)c3c2C)cc1,?,3%,?,?,-3%
COc1ccccc1N/C(=N/S(=O)(=O)c1ccc(C)cc1)c1ccc(Cl)cc1,-13%,8%,?,?,16µM*
Cn1c(=O)cnc2cnc(OCc3ccccc3)nc21,1%,.,-8%,-1%,-2%
CCOc1ccc(-c2nnc(SCC(=O)NC3CCCCC3)nc2-c2ccc(OCC)c(OC)c2)cc1OC,.,5%,.,-27%,-6%
CCN(CC)C(=O)CSc1nnc(-c2cc(-c3ccc(Cl)cc3)nc3ccccc23)o1,0%,4%,7%,?,-68%
COc1cc(NC(=O)c2cc3c(Cl)nc4ccccc4c3s2)cc(OC)c1OC,1%,5%,15%[10 µM],8.2µM*,10µM*
Cc1ccc(C)c(N2CCN(C(=O)c3cc4c(=O)n(Cc5ccco5)ccc4nc3C)CC2)c1,.,10%,.,16µM*,?
COc1ccc(CNC(=O)c2ccc(-c3cnn(C)c3)c3ccoc23)cc1OC,.,.,.,?,-73%
Cc1cc(C(=O)NCCCN(C)C)c2ccccc2n1,-4%,4%,-10%,3%,-3%
COc1ccc(Cn2c(C(=O)O)c(CNCc3ccc(SC)cc3)c3ccc(OC)cc32)cc1,.,5%,.,5.8µM*,5.2µM*
Cn1cc(S(=O)(=O)N2CCCC2)cc1C(=O)Nc1cccc(C(F)(F)F)c1,-6%,0%,15%,?,-2%
CC(NC(=O)Nc1cccc([N+](=O)[O-])c1)(C(F)(F)F)C(F)(F)F,?,3%,43%,?,3.7µM*
COC(=O)c1ccc(NC(=S)NCCc2cccc(C)c2)cc1,1.3µM*,1%,1.3µM*,?,?
COCCCNC(=O)/C(C#N)=C/c1c(N2CCN(c3ccccc3)CC2)nc2c(C)cccn2c1=O,-8%,.,17%,16µM*,?
O=C(NCCC1=CCCCC1)c1ccc2c(c1)N(Cc1cccc(Cl)c1)C(=O)c1ccccc1S2(=O)=O,.,3%,.,?,?
CCc1ccc(NC(=S)N2CCC(NC(=O)C3CCCCC3)CC2)cc1,-4%,5%[0.0935 µM],-18%,15%,4%
O=C(Nc1ccc(C(=O)N2CCN(c3ccc(Cl)cc3)CC2)cc1)c1nsc2ccccc12,.,3%,.,?,?
O=C(NN=Cc1ccc2c(c1)OCO2)c1ccc([N+](=O)[O-])cc1,.,.,.,1%,-2%
O=C(NC1CCCCC1)C(c1ccccc1)N1CCc2ccccc21 (centres undefined),12%,9%,34%,21µM*,26µM*
O=C(Nc1cccc(Cl)c1)c1cccc(N2C(=O)C3CC=CCC3C2=O)c1 (centres undefined),17%,25µM*,4%,?,?
COc1ccc(C(=O)CNc2ccccc2Br)cc1,?,.,1.8µM*,-19%,-8%
SMILES,VP16 counter,TDP1 inh,RORgamma inh,DT40 TDP1 no CPT,DT40 TDP1 CPT
CCC(Sc1nncn2c1cc1sccc12)C(=O)Nc1cccc(OC)c1 (centres undefined),.,0%,.,23µM*,?
CCCCN(CCCC)CCCNC(=O)c1cc(-c2ccc(Cl)s2)nc2ccccc12,.,-2%,.,15µM*,13µM*
Oc1ccccc1-c1cc(-c2ccccc2)n[nH]1,.,-1%,.,?,?
O=C1NC(=O)C(=Cc2ccco2)S1,.,.,.,-29%,10%
CCc1noc(C)c1C(=O)Nc1nc(-c2ccc(OC)cc2OC)cs1,.,.,.,16µM*,?
CCOC(=O)N1CCN(C(=O)c2ccc3c(c2)N(Cc2cccc(Cl)c2)C(=O)c2ccccc2S3=O)CC1 (centres undefined),-9%,2%,-7%,26µM*,16µM*
CCOC(=O)C(NC(=O)NCc1ccccc1)(OCC)C(F)(F)F (centres undefined),-17%,-3%,-15%,23µM*,?
O=C(N/N=C/c1cc([N+](=O)[O-])cc([N+](=O)[O-])c1O)/C(=C\c1cccs1)NC(=O)c1ccccc1,?,10%,11µM*,5%,-2%
C=C(C)CSc1cc(C)c(C#N)c2nc3ccccc3n12,4µM*,-3%,?,9.2µM*,21µM*
O=C(CCc1ccccc1)NC(NC(=S)Nc1ccc(Cl)cc1)C(Cl)(Cl)Cl (centres undefined),?,3%,-30%,4.6µM*,8.2µM*
CNS(=O)(=O)CCc1ccc2[nH]cc(C3CCN(C)CC3)c2c1,.,.,.,-12%,2%
Cc1ccn(CC(=O)NC2CCCN(Cc3ccc(CC(C)C)cc3)C2)n1 (centres undefined),-9%,4%,2%,?,?
COc1ccc(/C=N\NC(=O)C2C(=O)NCC2c2ccccc2)cc1O (centres undefined),0%,2%,9%,16µM*,7.3µM*
Fc1ccc(-[n+]2nc(Nc3ccccc3)sc2-c2c3ccccc3cc3ccccc23)cc1,-18%,.,10µM*,3.7µM*,5.8µM*
Cc1ccccc1C(=O)NNC(=O)C(=O)Nc1cccc(Cl)c1C,?,0%,32%,-20%,?
Cc1ccc(-n2ncc3c(N4CCCC(C)C4)ncnc32)c(C)c1 (centres undefined),-9%,.,12%,7.3µM*,8.2µM*
CCS(=O)(=O)c1ncc(Cl)c(C(=O)NCc2ccccc2)n1,.,-5%,.,2.3µM*,?
COc1cc(S(=O)(=O)N2CCN(c3ccccc3)CC2)ccc1F,-1%,-1%,3%,?,?
Cc1cccc(N(CC(=O)N/N=C/c2ccc(OCC(=O)NCc3ccco3)cc2)S(C)(=O)=O)c1C,1%,4%,40%,-6%,3%
COc1ccccc1Oc1nnnn1-c1ccc(C(N)=O)cc1,-5%,3%,-4%,-4%,-11%
Cc1ccc(NC(=O)c2ccc(N3CCOCC3)c([N+](=O)[O-])c2)cc1S(=O)(=O)N1CCOCC1,?,5%,?,7.3µM*,9.2µM*
CNC(=S)N1CCN(C(c2ccccc2)c2ccccc2)CC1,-7%,0%,-41%,?,-17%
Clc1ccc2[nH]c3c(c2c1)CCc1cn[nH]c1-3,15%,6%,-16%,18µM*,?
Cc1cccc(NC(=O)CSCC(=O)Nc2ccc(S(=O)(=O)N3CCCC3)cc2)c1,.,.,.,-27%,-3%
COc1ccc(N2CCN(c3ncnc4onc(-c5ccc(F)cc5)c34)CC2)cc1,.,7%,.,?,?
